Data as given in PubChem BioAssay AID430 (Sanford-Burnham Center for Chemical Genomics, 2006).
Among all 63,000 compounds or so, about 1,100 (1.7%) were called active. Shown is part of a subset that was picked to be rich in actives. Measured potencies and affinities stand elsewhere. Values without a mark were called inactive. No stated cut-off is given here; in the data, active means cytotoxicity above about 50%; inactive means the rest.

test: HPDE-C7 pancreatic duct cell viability loss – fluorescence, HTS (AID 430); conditions: HPDE-C7 pancreatic duct cells viability, at 10 µM, stronger effect = higher value;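 further: cells exposed to compound for 48 hours before viability readout; 0% = vehicle and 100% = reference cytotoxic drug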

Row | SMILES | cytotoxicity
1 | COc1ccc(-n2nnnc2SCC(=O)c2cc3ccccc3o2)cc1 | -1.1%
2 | COc1ccc(Cl)cc1S(=O)(=O)N1CCN(C(=O)c2cc(OC)c(OC)c(OC)c2)CC1 | -17%
3 | COc1ccc(-c2n[nH]c(C)c2-c2ccc(Cl)cc2)c(O)c1OC | -29.4%
4 | OCc1ccnc2c(O)cccc12 | -13.3%
5 | CC1Cc2ccccc2N1C(=O)CSc1nnc(NC(=O)Cc2cccs2)s1 (centres undefined) | -10%
6 | CC(=O)C1=C(C)NC(SCC(=O)c2ccccc2)=C(C#N)C1CC(C)C (centres undefined) | 8.5%
7 | O=C(Nc1cccc2ccccc12)N1CCN(c2ccccc2)CC1 | 15.2%
8 | N#CC1=C(N)Oc2cc(N)ccc2C1C1CC=CCC1 (centres undefined) | 59.8% (active)
9 | O=C(Nc1cc(C(F)(F)F)ccc1N1CCOCC1)c1c(F)c(F)c(F)c(F)c1F | 51% (active)
10 | Cc1cc2c(cc(C(=O)OCC(=O)NCc3cccs3)n2C(C)C)o1 | 57.6% (active)
11 | CCn1c(SCC#N)nc2c(c1=O)C1(CCCC1)Cc1ccccc1-2 | 41.8%
12 | COc1ccc(C(=O)n2cnc(N)n2)cc1 | 2.7%
13 | CCOC(=O)c1cn(CC)c2ccc(S(=O)(=O)N3CC(C)CC(C)C3)cc2c1=O (centres undefined) | -2%
14 | Cc1csc2ncc(C(=O)Nc3ccccc3Cl)c(=O)n12 | -6.7%
15 | CCOC(=O)c1ccc2ncc(C(=O)OCC)c(NCCCN3CCOCC3)c2c1 | 3%
16 | CCn1ncc(C2=NOC(C(=O)NCc3ccc(OC)cc3)C2)c1C (centres undefined) | 21.2%
17 | COc1ccc(-c2noc(CCC(=O)N3CCN(Cc4ccccc4)CC3)n2)cc1 | -6.2%
18 | O=S(=O)(c1ccc2ccccc2c1)N(CC(O)CN1CCOCC1)c1ccccc1 (centres undefined) | -8%
19 | CN(CCc1ccccn1)Cc1ccc(Cl)cc1 | -13.4%
20 | O=C1CCCC2=C1C(c1cccc(Br)c1)n1nc(-c3ccco3)nc1N2 (centres undefined) | -0.5%
21 | O=C(c1ccc(F)cc1)C1CCN(CCn2c(=O)[nH]c3ccccc3c2=O)CC1 | 5.4%
22 | Nc1cc(N)cc(-c2nc3ccccc3o2)c1 | 18.2%
23 | O=C(CSc1ccc2nnc(-c3ccccc3)n2n1)N1CCN(c2ccccc2)CC1 | -3.5%
24 | COc1ccc(N2CCN(C(=O)c3cc4c(-c5cccc(OC)c5)nn(C)c4s3)CC2)cc1 | -2.7%
25 | O=C(CC1c2ccccc2Oc2ccccc21)NCc1ccco1 | -3.4%
26 | COC(=O)C1=C(N)Oc2cc(C)oc(=O)c2C1c1ccncc1 (centres undefined) | 0.6%
27 | COC(=O)c1nc2nc(C)cc(C(F)(F)F)n2n1 | -8.4%
28 | COc1ccc(N(C)S(=O)(=O)c2cccc3cccnc23)c(OC)c1 | 51.4% (active)
29 | Cc1ccc2c(c1)c1c3n2CCN(C(=O)CN2CCN(C)CC2)C3CCC1 (centres undefined) | 42.4%
